SMILES strings stand for the structures. Inconclusive results are not listed. Activity calls are given as the source filed them. Rule for the calls: active = hit-call score of the fitted dose curve at least 0.9, where 1 is the maximum; inconclusive = response in the unintended direction; inactive = score below 0.9.

In general, AC50 refers to the concentration at which the activity in the assay is half-maximal.

The test can be described thus: TOX21_p53_BLA_p5_viability: Viability Assessment in the Tox21 HCT-116 p53 Agonism Beta-lactamase Assay, Phase 5 (AID 2283600). The text has this:
TOX21_p53_BLA_p5 is a cell-based, single-readout assay that uses HCT116, a human intestinal cell line, […] in a 1536-well plate.TOX21_p53_BLA_p5_viability is an assay readout measuring cellular ATP content and detected with CellTiter-Glo Luciferase-coupled ATP quantitation.TOX21_p53_BLA_p5_viability used a type of viability reporter where loss-of-signal activity can be used to understand changes in the cell viability. Furthermore, this assay endpoint can be referred to as a secondary readout, because this assay has produced multiple assay endpoints where this one serves a viability function. To generalize the intended target to other relatable targets, this assay endpoint is annotated to the cell cycle intended target family, where the subfamily is cytotoxicity.
Thawing Method: Place 14 mL of pre-warmed thaw medium into a 15 mL of conical tub. Remove the vial of cells to be thawed from liquid nitrogen and thaw rapidly by placing at 37C in a water bath with gentle agitation for 1-2 minutes. Decontaminate the vial by wiping with 70% ethanol before opening in a biological safety cabinet. Transfer the vial contents drop-wise into 14 mL of thaw medium in a sterile 15-mL conical tub. Centrifuge cells at 900 rpm for 4 minutes and resuspend in thaw medium. Transfer contents to the T75 tissue culture flask containing Thaw Medium and place flask in a humidified 37C/5% CO2 incubator. Switch to growth medium at first passage.Propagation Method: Aspirate medium, rinse once in DPBS, add 0.25% Trypsin/EDTA and swirl to coat the cell evenly. Add an equal volume of Growth Medium to inactivate Trypsin after 2-3 minutes incubation at 37C. Centrifuge cells at 900 rpm for 4 minutes and resuspend in growth medium. Cell should be passage or fed at least twice a week.Assay Protocol: Harvest cells from culture in growth medium and resuspend in assay medium. 2.2 Dispense 4000 cells/5 uL/well into 1536-well black/clear bottom plates using a Multidrop dispenser. After the cells were incubated at 37C for 5 hours, 23 nL of compounds dissolved in DMSO were transferred to the assay plate by a PinTool resulting in a 217-fold dilution. Incubate the plates for 16 hours at 37C, 5% CO2. Add 1 uL of 6X LiveBLAzer FRET B/G (CCF4-AM) Substrate Mixture to each well using a BioRAPTR dispenser and incubate the plates at room temperature for 2 hours. Measure fluorescence intensity at 460 and 530 nm emission and 405 nm excitation by an Envision detector. Data is expressed as the ratio of 460nm/530nm emissions. Add 4 uL of Cell-titer Glo to each well using BioRAPTR and incubate the plates at room temperature for […]. For cell viability readout that measures cytotoxicity, 4 ul/well of CellTiter-Glo reagent was added into the assay plates using a Flying Reagent Dispenser. After 30 min incubation at room temperature, the luminescence intensity in the plates was measured using a ViewLux plate reader.
Regarding `COC(=O)C(CN)c1c[nH]c2ccc(OC)cc12` (stereo not given), the outcome was inactive.
Consider `O=C(OCC(COC(=O)c1ccccc1)(COC(=O)c1ccccc1)COC(=O)c1ccccc1)c1ccccc1`, for which the result was inactive.
For the compound `COCC(C)OC(C)=O` (stereo not given), the compound was called inactive.
Take `CCCCCCCCC(=O)Cl`: the outcome was inactive.
With `CC(C(=O)O)c1ccc(N2Cc3ccccc3C2=O)cc1` (stereo not given), the result was inactive.
For the compound `Cc1[nH]cnc1CN1CCc2c(c3ccccc3n2C)C1=O`, the result was inactive.
Take `CCCCCCCCCCCCOC(=O)c1ccc(O)cc1`: the result was inactive.
Turning to `CCCCC[C@H](O)/C=C/[C@H]1[C@H](O)CC(=O)[C@@H]1C/C=C\CCCC(=O)O`, the compound was called inactive.
On to `CCN(CC)CCNc1ccc(CO)c2sc3ccccc3c(=O)c12`, for which the result was inactive.
Turning to `CCCCOC(=O)c1ccc(N)cc1`, the compound was classed as inactive.
On the same count and under the same terms, to `NCCO/C=C/[C@H](N)C(=O)O` belongs “inactive”; to `CCOC(=O)O[C@]1(C(=O)COC(=O)CC)CC[C@H]2[C@@H]3CCC4=CC(=O)C=C[C@]4(C)[C@H]3[C@@H](O)C[C@@]21C`, “inactive”; to `O=C1c2ccccc2C(=O)C1c1ccc2ccccc2n1`, “inactive”.
In the case of `COc1ccc(C(=O)Nc2ccccc2)cc1[N+](=O)[O-]`, the compound was called inactive.
For the compound `COc1ccccc1OCCNCC(O)COc1cccc2[nH]c3ccccc3c12` (stereo not given), the call was inactive.
`C=C(C)C(=O)OCCCCCC`: the compound was classed as inactive.
Still for that read-out and setting: the same measure for `COc1ccc(/C=C/C(=O)Nc2ccccc2C(=O)O)cc1OC`: “inactive”; for `C[N+](C)(C)CC[N+]1(C)Cc2c(Cl)c(Cl)c(Cl)c(Cl)c2C1`: “inactive”.
`C[C@]12CCC(=O)C[C@@H]1CC[C@@H]1[C@@H]2CC[C@]2(C)C=CC[C@@H]12`: the compound was classed as inactive.
On to `O=c1[nH]c(=O)n([C@H]2C[C@H](O)[C@@H](CO)O2)cc1F`, for which the AC50 is 0.595 µM (active).
In the case of `O=[N+]([O-])c1cccc(S(=O)(=O)O)c1`, the call was inactive.
Same read-out and setting: to `CC(=O)C1CCCCC1=O` (stereo not given) belongs “inactive”; to `NS(=O)(=O)c1cc2c(cc1Cl)NC(CC1CCCC1)NS2(=O)=O` (stereo not given), “inactive”; to `N/C(=N\N=Cc1ccc(Cl)cc1)NN=Cc1ccc(Cl)cc1`, “inactive”.
The same measure, in the same setting: the same measure for `CCOc1cc(OCC)c(C(=O)CCC(=O)O)cc1OCC`: “inactive”; for `CCN1CCC[C@H]1CNC(=O)c1c(O)c(Cl)cc(Cl)c1OC`: “inactive”; for `COc1cc(C)c(/C=C/C(C)=C/C=C/C(C)=C/C(=O)O)c(C)c1C`: “inactive”.
In the case of `CCCN1CCCC[C@H]1C(=O)Nc1c(C)cccc1C`, the outcome was inactive.
In the case of `CC1(C)N=C(N)N=C(N)N1c1ccc(Cl)cc1`, the half-maximal activity concentration (AC50) is 7.84 µM (active).
With `CN(C)CC/C=C1\c2ccccc2Sc2ccc(Cl)cc21`, the result was inactive.
Still for that read-out and setting: the same measure for `CCCCCC[C@@H](CCC)C(=O)O`: “inactive”; for `CC[C@H]1OC(=O)[C@H](C)[C@@H](O[C@H]2C[C@@](C)(OC)[C@@H](O)[C@H](C)O2)[C@H](C)[C@@H](O[C@@H]2O[C@H](C)C[C@H](N(C)C)[C@H]2O)[C@](C)(O)C[C@@H](C)[C@@H]2N[C@@H](COCCOC)O[C@@H]([C@H]2C)[C@]1(C)O`: “inactive”; for `CC1c2ccccc2CN1NC(=O)c1ccc(Cl)c(S(N)(=O)=O)c1` (stereo not given): “inactive”.
For the compound `Clc1ccc(Cn2c(CN3CCCC3)nc3ccccc32)cc1`, the call was inactive.
For `COC(=O)c1ccccc1`, the outcome was inactive.
On to `CNc1ccc(O)cc1`, for which the half-maximal activity concentration (AC50) was 78 µM (active).
In the case of `O=C=Nc1ccc(Cc2ccc(N=C=O)cc2)cc1`, the compound was called inactive.
For the compound `C[C@@H]1CC[C@H]2C(C)(C)[C@H]3C[C@@]12CC[C@@]3(C)O`, the compound was called inactive.
Take `NCCc1cnc[nH]1`: the outcome was inactive.
Take `O=[N+]([O-])c1ccc(O)c2ncccc12`: the compound was classed as inactive.

Source of the values: PubChem BioAssay (EPA / NIEHS).
